Test results: the supplement of paper PMC11417369
The full ranking holds about 25,000 sequences; the median of “ln(normalized median fluorescence intensity)” is about 9.7, and the highest 2% start at about 11. This excerpt belongs to a sample that is enriched for the highest values.

These sequences were tested on PfAP2-HC AP2 domain (GST-tagged) (assay: gcPBM binding intensity (ln(normalized median fluorescence intensity)); higher = stronger DNA binding).
In short: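 DNA-binding domains from P. falciparum, fused to GST and produced in E. coli, were put on an Agilent 4 × 180k double-stranded probe array for 1 h in 1× PBS holding 1% milk, 0.2 mg/ml BSA, 0.5% salmon testes DNA and 0.03% Triton X-100. Probes were primer-extended, 36 bp long and drawn from intergenic genomic regions, with negative controls included. After Alexa488 anti-GST antibody detection and a 488 nm scan, binding intensity was set as the highest Masliner-normalised natural-log median intensity across replicate spots of either probe orientation.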

Sequence	gcPBM binding intensity (ln)
AACAATGTTGTACATACACACACACTAATAAAAAAT [CACACA_site8758]	10.3
ATAAATACTAGGCACACACACATATATATATATATA [CACACA_site2080]	10.4
GTAGAGCATAATAAAACACACACATACATACATATA [CACACA_site8217]	10.4
TTTCCCTTGTTGTAAACATGCACAATATTTAGGTAT [TGCATGCA_site49]	9.75
TTTTCTTGACCTATTATTCTTCTCATAGTATAATAT [GTGCAC_negctrl_site641]	9.62
AAAAAAAAAAAAAACACACACACACCCACATATACA [CACACA_site2663]	10.6
ATACAATAATATAAATGTACAAATTATATCTTAATT [XGTACX_site6004]	9.62
GTAGAGAAAAAAATGTGGACACAAAAAATAAAAAGG [XGTACX_site4058]	9.79
TATATTTGTACATGATATTTTTTTTTTCTTTTAAAA [CACACA_negctrl_site754]	9.43
AAAAAAAATAGACACACACACATACACATAAATATA [CACACA_site7742]	10.5
CATTTTGTTTTAAAGTGTACATTATGTAATATAAAA [XGTACX_site647]	9.33
CATATACACGAACACACACACATATATATATATATA [CACACA_site4437]	10.5
AAAAAAAAAAAAAACACACACACACCCATAAATATA [CACACA_site151]	11.2
CAATATATTTGATTTACACACTTACAATGTATATAA [CACACA_site2994]	9.55
ATTTAATACAAATACACACACAAATAAATACAGATA [CACACA_site5956]	10.2
AAACATAAGAGACACACACACATATATAAATAAATA [CACACA_site7674]	10.5
AAAAAAAAAAAAAACACACACATATAAATATAAATA [CACACA_site6972]	10.4
ATTAGTGACATTATTACACACAAAAGAAAACAGAAA [CACACA_site3984]	9.99
AAAAAACTTCACATATGTACTTAAAAAAAATTAAAA [XGTACX_site2368]	9.43
TATAAATAAAAACACACACACACATATATATATATA [CACACA_site2268]	10.7
TTGGATTTTCCATAATGTACACATAAAAGTGTTACA [XGTACX_site4544]	9.4

Sequence	gcPBM binding intensity (ln)
AAAAAAATAGTCTTCTTGCACTTTTTAATTTATTTT	9.6
TATACATAGATATATACACACATATATTTATATACA [CACACA_site6328]	9.92
CCAACATGCCCACGCACACACAAAAAAAGCATGCAT [CACACA_site4217]	10
AAAAAAAAAAAAAACACACACACACGCATAAATATA [CACACA_site6217]	11.5
AGCACACGCAGACACACACACACACGCACACGCACA [CACACA_site6306]	11.6
TATATTTTTATAATAACACACGATATATGTTTAGGA [CACACA_site1283]	9.63
TCATAGTATAAACACACACACACACCCATATATATA [CACACA_site8512]	11
AAAAAACAAAAACACACACACACATATATATATATA [CACACA_site3654]	10.9
AAAGAAAAAAAAAACACACACACACCCATTCAATAT [CACACA_site38]	11.4
AAATATATATACCACACACACATACCTCTATTTGTA [CACACA_site1854]	11.1
ACACAAAAATAGTTTTTTATATTGTTAACCTTATAT [XGTACX_negctrl_site123]	9.71
ATATATATTTTATTATGTACATATAAATATTACACA [XGTACX_site4062]	9.57
ATTAAATAAAAAAACACACACATATATACCTATATA [CACACA_site5837]	11
AAAAAAAAAAAAGAAACACACACATATATATATATA [CACACA_site8525]	10.7
AAAAAAAAAAAAAAAACACACATATCTGTATTTATA [CACACA_site5760]	9.75
AAAATAAAATAAAACACAAAAAAATAAAACAAAATA [CACACA_negctrl_site16]	9.78
ATAAATAAAGGACACACACACACACTAGAAAAAAAA [CACACA_site5450]	11.1
GTGATTAATATATACACACATACATATATATATATA [CACACA_site2817]	9.81
AGGTTATATATGAACAAAAATAAAATATTCATAGGC [TGCATGCA_negctrl_site46]	9.77
ATAAATATAACATATTGTACCCTTAAAAAGGAACAA [XGTACX_site352]	9.5
TATAAATAAAGACACACACACATATAAATAAATATA [CACACA_site7155]	10.5

Sequence	gcPBM binding intensity (ln)
TAGTATCAATCTTATACATGCATAAAATAATTATAA [TGCATGCA_site1052]	9.53
AAGAAAAAAAAAATTACACACTGCGGACATACACAA [CACACA_site4838]	9.98
AATAAACATAAATACACACACAAAAAAAAAAACATA [CACACA_site4396]	10.3
TATAAATATAAATACACACACACATCAATACAGATA [CACACA_site5850]	11
AAAAAATTAACCGTAACACACACACCGATATATATA [CACACA_site9312]	10.5
AAAGGATGTAATATAAACATATATATGTATATATAT [TGCATGCA_negctrl_site347]	9.79
TGATTATACGCACGCGCACACACAACCAAAAAAAAA [CACACA_site3537]	10.2
ATATAATGAATTATTAGAAAATAAAATGAATAAAGT [CACACA_negctrl_site690]	9.87
AAGAATACACCACGCACACACACTTGAGAAAAAATA [CACACA_site3828]	11.2
AATATAAAAATGTTTACACACACACCGAAATATATT [CACACA_site8800]	11.2
CAAAAAAATGTGAAGGCATGCAAATATGTAAAATAA [TGCATGCA_site921]	10.9
AATTAAATTACTTATACACACATAAAATGCCTGTAT [CACACA_site6597]	9.84
CATATATATAAATACACACACACACCCCTTATAATT [CACACA_site4064]	10.6
CCCCCCCACGGACACACACACATACATACCACATAT [CACACA_site5303]	11.3
ATTTCATAAATTAAACGTACATAATACACACACATG [XGTACX_site4155]	11
TTTTACCTAAATATCACACATATTTAAATATATATA [CACACA_site5597]	9.57
ATTAAACATACATATACACACACACCCACCCACCCA [CACACA_site8057]	11
ACTGTACTATAAAATACACACATATAAATATAAATA [CACACA_site3009]	9.99
ATATAAATAATATAAATACACACTAAAAAAAATATA [CACACA_site542]	9.84
